# Screening results deposited in PubChem by National Center for Advancing Translational Sciences (NCATS).
# ELG1 genotox – qHTS screen for small molecules that induce genotoxicity in human embryonic kidney (HEK293T) cells expressing luciferase-tagged ELG1. 330,000 tested, 1.3% active. AID 504466, 2011. Potency, µM (top dose mostly 46 µM), most hits filed as activators. HEK293T ELG1-luciferase reporter, luminescence, 16 h; further: nearly all actives have a fitted effect of over 60% in size
#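 16 hr compound incubation (37 °C, 5% CO2) of HEK293T cells carrying luciferase-tagged ELG1; luciferase then measured by ONE-Glo luminescence after 30 min at RT.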
# FLuc modulator – qHTS profiling assay for firefly luciferase inhibitor/activator using purifed enzyme and Km concentrations of substrates (counterscreen for miR-21 project); Luciferin 4-monooxygenase (Photinus pyralis), P08659; purified FLuc, Km substrates, luminescence inhibition; Potency, µM (doses to about 57.5 µM), actives largely listed as inhibitors; 360,000 tested, 6.9% active; AID 588342, 2011; further: nearly all actives have a fitted effect of over 55% in size
# Target sequence (P08659 whole entry, looked up): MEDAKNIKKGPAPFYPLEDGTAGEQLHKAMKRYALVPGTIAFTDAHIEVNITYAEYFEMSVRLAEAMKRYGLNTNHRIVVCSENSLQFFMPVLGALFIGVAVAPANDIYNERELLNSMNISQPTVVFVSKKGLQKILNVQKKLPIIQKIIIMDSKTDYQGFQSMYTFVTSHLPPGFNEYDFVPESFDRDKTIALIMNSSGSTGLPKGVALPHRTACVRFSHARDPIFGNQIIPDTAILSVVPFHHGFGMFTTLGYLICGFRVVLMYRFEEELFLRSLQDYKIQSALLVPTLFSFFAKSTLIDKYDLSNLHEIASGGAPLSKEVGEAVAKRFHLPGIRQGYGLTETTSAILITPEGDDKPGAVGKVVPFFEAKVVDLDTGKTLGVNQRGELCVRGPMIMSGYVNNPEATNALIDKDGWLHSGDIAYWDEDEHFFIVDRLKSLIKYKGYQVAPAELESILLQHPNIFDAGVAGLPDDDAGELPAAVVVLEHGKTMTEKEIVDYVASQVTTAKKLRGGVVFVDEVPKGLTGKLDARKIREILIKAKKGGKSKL
#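 Purified P. pyralis luciferase (10nM final) with 10uM D-luciferin and 10uM ATP (Km levels) in 50mM Tris acetate pH 7.5, 10mM Mg acetate, 0.01% Tween-20, 0.05% BSA; qHTS 6-point titration, ~60 µM downward; luminescence read.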
# Rab9 promoter act – qHTS Assay for Rab9 Promoter Activators | Huh7 Rab9 promoter-luciferase reporter, luminescence, 24 h | Potency, µM (doses to about 9.22 µM), usual class: activators | 320,000 tested, 2.8% active; further: nearly all actives have a fitted effect of over 60% in size
#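 Cells were plated at 1500 per well in reduced-serum medium with 10% FBS and left 2 h. Compound in DMSO was then added for 24 h at 37 °C. Reporter signal was read by luminescence after 10 min with luciferase detection reagent.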
# SMN2 splice up – qHTS Assay for Enhancers of SMN2 Splice Variant Expression; HEK293 SMN2-luciferase splicing reporter, luminescence, 30-36 h; Potency, µM (doses to about 46.1 µM), most hits filed as activators; 210,000 tested, 2.8% active; AID 1458, 2008; further: nearly all actives have a fitted effect of over 55% in size
#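 qHTS luciferase splicing reporter: luminescence rises when SMN2 exon 7 is included in transfected HEK293 cells. Compound exposure lasted 30-36 h at 37C, with 4.5 mM final sodium butyrate as control, followed by a ONE-Glo read.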
# KinaseGlo FLuc – Counterscreen for Luciferase (Kinase-Glo TM) Inhibition | Luciferin 4-monooxygenase (Photuris pensylvanica), Q27757 | Kinase-Glo luciferase, ATP luminescence, 8 min | Potency, µM (highest dose often 38.3 µM), hits mostly inhibitors | 200,000 tested, 0.28% active; further: nearly all actives have a fitted effect of over 60% in size
#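 Luminescence was the read-out, taken after 8-minute incubation at ambient temperature. Luciferase turned over luciferin with 10 uM ATP in imidazole pH 7.2 buffer containing KCl, MgCl2, Tween 20 and BSA.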
# NPC1 promoter act – qHTS Assay for NPC1 Promoter Activators. AID 485313, 2010. Huh7 NPC1 promoter luciferase reporter, 24 h. Potency, µM (series often up to 9.22 µM), most hits filed as activators. 320,000 tested, 2.4% active; further: nearly all actives have a fitted effect of over 60% in size
#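 Cells: Huh7 expressing luciferase under the NPC1 promoter, 1500/well. Seeded 2 h, compound added, incubated 24 h at 37 °C. Luciferase reagent, 10 min ambient, then luminescence.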
# Numbers stand for hits; . = inactive; ? = inconclusive; / = no result shown; [ ] = remark or other dose. An excerpt weighted towards active compounds, which were near 7.3% of everything screened. The call rests on the fitted dose curve; in most records, active means well fitted curve in the direction sought with a large enough effect; inconclusive means small, poorly fitted or top-dose-only effect, or another doubt; inactive means no such curve, though single readings can be large; an effect the other way counts as inactive or inconclusive.
SMILES,ELG1 genotox,FLuc modulator,Rab9 promoter act,SMN2 splice up,KinaseGlo FLuc,NPC1 promoter act
COC(=O)COc1ccc2c(=O)c(-c3ccccc3)coc2c1,.,16.9µM,.,/,/,.
O=C(NC(=S)Nc1ccc(N2CCCCC2)cc1)c1cccs1,2.9µM,5.4µM,2.2µM,.,.,1.3µM
O=C(COc1ccccc1-c1nc(-c2ccccc2)no1)Nc1cccc([N+](=O)[O-])c1,/,.,/,/,/,/
COc1ccc(-c2cc(C)no2)cc1S(=O)(=O)NC(C)C,/,.,/,/,/,/
COc1ccc(N=Cc2ccc(-c3ccccc3)o2)cc1,.,3µM,.,/,.,.
COc1ccc(C(=O)Nc2ccc(N3CCN(c4ccc(OC)cc4)CC3)c(C#N)c2)cc1,.,.,.,10µM,.,.
O=c1[nH]c(-c2ccccn2)nc2sc(-c3ccccc3)cc12,7.3µM,2.1µM,?,8.9µM,.,3.5µM
CCc1noc(C)c1C(=O)Nc1nc(-c2ccc(OC)c(OC)c2)cs1,.,.,.,/,/,.
CCN(C(=O)CSc1nc2n[nH]c(C)c2c(=N)n1-c1cccc(OC)c1)c1cccc(C)c1,/,.,/,/,/,/
O=C(NCCS(=O)(=O)N1CCN(c2ccc(F)cc2)CC1)c1cccc(C(F)(F)F)c1,/,.,/,/,/,/
COC(=O)[C@H](CCSC)NC(=O)c1cccnc1SC,.,.,.,/,/,.
Cc1c(/C=C/C(=O)c2ccc(Cl)s2)cnn1C,?,1.5µM,?,.,.,?
Cc1c(NC(=O)c2ccc3c4c(cccc24)CC3)c(=O)n(-c2ccccc2)n1C,.,.,.,.,.,.
Cn1c(=O)n(C)c2cc(N3CCOCC3)c(NS(=O)(=O)c3ccc(F)cc3)cc21,/,.,/,.,/,/
CC(=O)c1ccc(NC(=O)c2noc(C(C)C)c2[N+](=O)[O-])cc1,.,.,.,.,.,.
CCN(CC)c1ccc(NC(=O)CN2CCN(S(=O)(=O)c3ccc(C(C)C)cc3)CC2)cc1,/,.,/,/,/,/
Cc1ccc(C)c(N2CCN(c3nc4ccccc4c(=O)n3-c3ccccc3)CC2)c1,/,.,/,.,/,/
Cc1c(/C=N\NC(=O)c2ccc(F)cc2)cnn1C,.,.,.,.,.,.
Cc1ccc(NC(=O)CC2CCCC2)c(Br)c1,?,15.1µM,?,/,/,?
CCc1cc(C(=O)Nc2nc(-c3ccccn3)cs2)sc1C,.,12µM,.,/,/,.
O=C(CSc1ncnc2ccccc12)c1cccs1,?,1.51µM,0.447µM,/,.,1.78µM
CCOC(=O)c1nn(-c2ccc3c(c2)OCCO3)cc1O,8.2µM,3.01µM,2.82µM,?,.,2.82µM
O=C(NCCOc1ccccc1)c1ccccc1Cl,4.6µM,8.5µM,0.45µM,/,/,0.63µM
CCOc1cc(CNc2ccc(N3CCCC3)cc2)cc(Cl)c1OC,.,27µM,.,.,.,.
COc1ccccc1CNC(=O)CN1C(=O)COc2ccc(S(=O)(=O)Nc3ccccc3)cc21,/,.,/,/,/,/
SMILES,ELG1 genotox,FLuc modulator,Rab9 promoter act,SMN2 splice up,KinaseGlo FLuc,NPC1 promoter act
O=C(NCCc1ccccc1)c1ccccc1Cl,?,1.9µM,0.45µM,/,/,0.35µM
O=C(N/N=C/c1ccc(N2CCOCC2)cc1)c1ccc(O)cc1,.,24µM,.,/,/,.
COc1cccc(CSc2nc3n(n2)C(c2cccc(F)c2)C(C(=O)Nc2ccccc2C)=C(C)N3)c1 (stereo unspecified),/,.,/,/,/,/
COc1ccc(-c2nc(-c3ccccc3)c(-c3ccc(F)cc3)[nH]2)c(OC)c1C,/,.,/,.,/,/
Cc1ccc(-c2cc(C(=O)Oc3ccccc3)c3cc(C)ccc3n2)cc1,/,21.3µM,/,.,/,/
COc1cc(O)c(C(=O)/C=C/c2ccccc2)c(OC)c1,.,11µM,.,.,.,.
N/C(=N\O)c1ccc(NC(=O)c2cccs2)cc1,?,17µM,3.5µM,.,?,?
COc1ccc(-c2cc(C(=O)OCC(=O)N3CCCC3)c3ccccc3n2)cc1,.,6µM,.,.,.,.
COc1cc(/C=C/c2ccc3cccc(O)c3n2)cc(Br)c1OC,23µM,4.8µM,4µM,/,/,2.8µM
CCc1ccc(C(=O)NC(CCSC)C(=O)OC)cc1 (stereo unspecified),.,19µM,.,.,.,.
Cc1ccc(C(=O)Nc2cccc(NC(=O)c3cccs3)c2)c(C)c1,.,12µM,.,/,/,.
